Assay outcomes from PubChem.
Sampled rows, rich in hits. Any-hit rate of the full collection: about 3.4%.
14-3-3 Bad inh: inhibitors of 14-3-3 zeta/Bad binding, primary screen, biochemical, TR-FRET, bovine 14-3-3 zeta; 14-3-3 protein zeta/delta (Bos taurus), P63103; TR-FRET 14-3-3zeta/Dy647-pBad peptide displacement, 1 h; inhibition, % at 21.7 µM; 220,000 tested, 0.71% active;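 active = inhibition above about 70%, limit read from the data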;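 note: 0% = full 14-3-3 plus peptide FRET controls and 100% = background without 14-3-3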
Target sequence (P63103 whole entry, looked up): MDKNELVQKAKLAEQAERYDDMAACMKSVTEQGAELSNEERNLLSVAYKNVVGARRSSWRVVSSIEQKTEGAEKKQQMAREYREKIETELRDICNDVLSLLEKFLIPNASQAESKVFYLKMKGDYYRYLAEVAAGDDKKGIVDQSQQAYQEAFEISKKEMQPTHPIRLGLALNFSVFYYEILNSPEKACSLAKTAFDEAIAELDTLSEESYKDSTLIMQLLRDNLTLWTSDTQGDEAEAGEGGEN
Bim-Mcl-1: inhibitors of Bim peptide binding to Mcl-1, primary screen, biochemical, bead-based flow cytometry, multiplex | 190,000 tested, 0.1% active | inhibition, % at 10 µM | Bim peptide-Mcl-1 binding; in the data active = inhibition above about 40%;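 note: 0% = no compound tracer wells and 100% = peptide blocker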
Mcl1-Bid inh: Mcl-1/Bid binding inhibitors, primary screen, biochemical, TR-FRET, 1536-well. Induced myeloid leukemia cell differentiation protein Mcl-1 (Homo sapiens), Q07820. 220,000 tested, 0.97% active. inhibition, % at 21.7 µM. AID 1021, 2008. TR-FRET Mcl-1/Bid-Dy647 peptide binding;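 active = compounds that cut the binding signal by more than half at the single screening dose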;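 note: His-tagged Mcl-1 with europium anti-His antibody binding Bid BH3 peptide; 0% = Mcl-1 plus peptide wells and 100% = peptide-only wells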
Mcl1 Noxa PPI: Mcl-1/Noxa binding inhibitors, primary screen, biochemical, TR-FRET, 1536-well; inhibition, % at 21.7 µM; 220,000 tested, 1.5% active; TR-FRET Mcl-1/Noxa peptide binding, 2 h; Induced myeloid leukemia cell differentiation protein Mcl-1 (Homo sapiens), Q07820;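 active = compounds that cut the protein-peptide binding signal by more than 50% relative to plate controls in a single-dose test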;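 note: His-tagged Mcl-1 with rhodamine Noxa BH3 peptide and terbium anti-His antibody; 0% = Mcl-1 plus Noxa peptide wells and 100% = peptide-only wells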
eIF4E-4G inh: eIF4E–eIF4G protein interaction inhibitors, primary screen, biochemical, uHTS, TR-FRET, eIF4GI fragment | Eukaryotic translation initiation factor 4E (Mus musculus) + Eukaryotic translation … | TR-FRET eIF4E-eIF4GI(517-606) binding, 2 h | inhibition, % at 21.7 µM | 220,000 tested, 0.37% active | AID 782, 2007;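 note: 0% = full FRET control wells and 100% = background wells lacking eIF4GI fragment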
p47phox inh: p47phox/p22phox peptide binding inhibitors, primary screen, biochemical, uHTS, NADPH oxidase regulatory subunit; fluorescence polarization, 2 h; AID 1274, 2008; inhibition, % at 24.7 µM; 220,000 tested, 0.53% active; Neutrophil cytosol factor 1 (Homo sapiens), P14598;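 note: 0% = p47phox with labelled peptide and 100% = labelled peptide alone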
* hit, by the source's call; · = no result shown; + = active, no number; [ ] = remark or other dose.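 Rule for the calls, unless noted: active = inhibition above about 30% (limit read from the data); inactive = the rest.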

SMILES	14-3-3 Bad inh	Bim-Mcl-1	Mcl1-Bid inh	Mcl1 Noxa PPI	eIF4E-4G inh	p47phox inh
CCOC(=O)c1cnc2ccc(C(=O)OC)cc2c1Nc1cccc(C(=O)O)c1	-15	0	-16	7	0	42*
CNC(=S)NNC(=O)CNc1ccc(C)c(Cl)c1	-16	-2	-48	14	0	+
COc1ccc(CNc2ccccc2SC)cc1OC	74*	-1	32	34	-7	10
CCOC(=O)c1c(C)[nH]c(C(=O)CC(=O)OC)c1C	1	0	-2	17	-2	1
O=C(O)c1ccc(/C=N/N2CCN(Cc3cccc4ccccc34)CC2)cc1	94*	1	-26	4	1	-13
CCOc1ncccc1C(=O)N1CCCSC1=Nc1ccc(C(C)=O)cc1	-7	0	-24	4	6	-3
Nc1nc(-c2cc3ccccc3o2)cs1	-3	·	-13	-16	7	3
CC(C)=CCc1c(O)ccc2c1OC(c1ccc(O)c(O)c1)CC2=O (stereo not given)	3	-1	-6	33	3	-26
COc1cccc(-c2cc(=O)c3cc(NC(=O)c4ccc(N(C)C)cc4)ccc3[nH]2)c1	21	0	17	58*	2	5
CCc1nnc(NC(=O)c2ccc3ncsc3c2)s1	14	·	56*	41	-5	-6
O=C(O)Cc1sc(Nc2ccc(F)cc2)nc1-c1cccs1	0	-3	-3	53*	14	-83
O=c1/c(=C/c2ccccn2)sc2nc3ccccc3n12	16	0	47	44	-12	0
COc1ccc(CCNC(=O)CCNS(=O)(=O)c2ccc3c(c2)CCN3C(C)=O)cc1OC	-6	-3	58*	-7	0	-3
COc1ccc(S(=O)(=O)N2CCOCC2)cc1NC(=O)CSc1nnc2c(n1)[nH]c1ccccc12	-1	·	-26	20	-1	-46
CCCC(=O)c1cc2c(cc1NC(=O)c1ccccc1F)OCCO2	-3	-43	-78	0	5	-2
CC(C)n1cnc2cc(NCc3ccco3)ccc21	70*	0	-53	52*	-2	10
Cc1oc(-c2ccc(Cl)cc2)nc1CN1CCC(C(=O)N2CCc3ccccc3C2)CC1	8	-2	-15	8	-2	45*
CCOC(=O)c1ccc(NC(=O)c2ccccc2)cc1	-11	0	12	13	13	-1
CCCCn1c(SCC(=O)c2ccc(O)c(O)c2)nc2ccsc2c1=O	-15	-5	-11	55*	6	-25
CCOC(=O)c1cc2c(N)c(C(=O)c3ccc(Br)cc3)sc2[nH]c1=O	16	12	-45	47	9	-8
N=C1SC(CC(=O)Nc2ccccc2[N+](=O)[O-])C(=O)N1c1ccccc1 (stereo not given)	3	·	-2	2	-2	-13
CN1C2=CC=CC=CC2=[N+](C)C12C([N+](=O)[O-])=CC(=[N+]([O-])[O-])C=C2[N+](=O)[O-] (stereo not given)	1	·	-1	-23	-4	61*
O=[N+]([O-])c1ccc2sc(SCc3nc4ccccn4c3Br)nc2c1	31	-1	-18	56*	4	-1
COc1ccccc1NC(=S)NC(NC(=O)CC(C)C)C(Cl)(Cl)Cl (stereo not given)	-15	-4	-43	1	0	-1
COc1ccccc1NC(=O)c1ccc(S(=O)(=O)N(C)C)cc1	11	0	-14	-26	38*[fluorescence artefact?]	8
